Measured values taken from PubChem BioAssay (NCATS).
Inconclusive results are not listed. Active and inactive are the calls of the source. Unless noted, calls come from the whole dose curve; as a rule, active = well fitted curve in the direction sought with a large enough effect; inconclusive = small, poorly fitted or top-dose-only effect, or another doubt; inactive = no such curve, though single readings can be large; an effect the other way counts as inactive or inconclusive.

Tests used:
[1] = Quantitative high throughput screen for delayed death inhibitors of the malarial parasite plastid, 48 hour incubation (AID 488752); note: nearly all actives have a fitted effect of over 65% in size; note: potency is the fitted concentration of half-maximal effect
How it was run: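 Luciferase-expressing P. falciparum in RBCs, 2% Hct, 0.1% parasitemia final; RPMI 1640 + 0.5% Albumax; 48 h, 37 C, 5% CO2; luminescence readout, signal drop = growth inhibition.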

[2] = target: Thioredoxin reductase 1, cytoplasmic (Rattus norvegicus) (UniProt O89049); experiment: qHTS Assay for Substrates of Mammalian Selenoprotein Thioredoxin Reductase 1 (TrxR1) (AID 488772);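 note: series mostly up to about 57 µM; 0% is about no effect; a drop in NADPH fluorescence below the no-compound background marks a TrxR1 substrate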
How it was run: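 In this dual-purpose format, potential substrates are identified from the first fluorescence read after selenite addition, not from the 8-minute delta. Rat enzyme is preincubated with NADPH and then with compound at ~22 deg C.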

[3] = target: Methanococcus maripaludis chaperonin (MmCpn) (UniProt Q6LX38); experiment: High-Throughput Screening for Modulators of Cytosolic Chaperonin Activity: MmCpn Primary Screen (AID 488978);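 note: 50 nM MmCpn enzyme hydrolysing 30 µM ATP at 37 °C; 0% is about no effect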
How it was run: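 MmCpn (50 nM final) was preincubated with compound 5 min at RT, then 30 uM ATP (final) was added and the reaction ran 10 min at 37C. ADP produced was detected by Transcreener HTRF (ex 320 nm; em 590/665 nm).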

[4] = target: Thyrotropin receptor (Homo sapiens) (UniProt P16473); experiment: qHTS Assay for Antagonists of the Thyroid Stimulating Hormone Receptor (AID 488980); note: series mostly up to about 58 µM; 0% is about no effect
How it was run: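 HEK293 cells transfected with human TSHR, suspended in HEPES-buffered HBSS with 70 uM RO 20-1724, were treated with compounds plus TSH at EC80 (4 nM final). cAMP was measured by competitive HTRF (cryptate anti-cAMP antibody, cAMP-d2 acceptor).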

[5] = Validation screen for small molecules that induce genotoxicity in human embryonic kidney (HEK293T) cells expressing luciferase-tagged ELG1 (AID 493106); note: 0% is about no effect
How it was run: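 qHTS format; 2,000 HEK293T ELG1-luc cells/well; 23 nL compound via pin tool; 16 hr, 37 °C/5% CO2; ONE-Glo, 30 min RT; luminescence read.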

[6] = target: Thyrotropin-releasing hormone receptor (Homo sapiens) (UniProt P34981); experiment: qHTS for Small Molecule Agonists and Allosteric Enhancers of Human TRH Receptor: Validation Screen for Agonists (AID 493127;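 active = calcium activation more than 3 SD above the typical response in the agonist read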;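 note: intracellular calcium rise by fluo-8 fluorescence before TRH EC20 addition; 0% is about no effect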); details: TRH receptor agonist cell assay; at 2 µM; stronger effect = higher value
How it was run: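 Read-out: intracellular calcium release measured kinetically by FDSS (fluo-8, ex 480/em 530 nm), 1 reading/s after a 10-cycle baseline. TRHR cells, 2000/well, cultured 18 h at 33.5C, dye-loaded at room temp. Compound-evoked positive calcium signal flags agonists.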

[7] = qHTS for Inhibitors of Cell Surface uPA Generation: Validation Assay (AID 493164);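 note: RAW 264.7 macrophage cells exposed to compound for 18 h; 0% is about no effect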
How it was run: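 Compounds are titrated over seven points (2.45 nM–38.3 uM final) onto pre-plated RAW 264.7 cells and incubated for 18 h. Retained intracellular ATP, measured with ATP-Lite, indicates blocked lethal factor entry.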

[8] = target: Galactokinase (Homo sapiens) (UniProt P51570); experiment: qHTS Validation Assay for Inhibitors of Human Galactokinase (GALK) (AID 493189); note: 0% is about no effect
How it was run: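 GALK (5 nM) with 35 uM ATP and 100 uM galactose in HEPES pH8.0, MgCl2, NaCl, DTT, BSA; 1 h at room temperature. Residual ATP read by Kinase-Glo Plus luminescence after 10 min.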

[9] = target: Flap endonuclease 1 (Homo sapiens) (UniProt P39748); experiment: qHTS Validation Assay for the Inhibitors of Human Flap endonuclease 1 (FEN1) (AID 488816); note: % is set by controls: 0 for no effect and ±100 for the full control effect
How it was run: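 qHTS format: compounds and 10 nM FEN1 incubated 15 min at room temperature before adding 50 nM substrate. Cleavage followed by reads at 0 and 15 min; normalized data fitted to a four-parameter Hill curve.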

[10] = target: M-phase phosphoprotein 8 (Homo sapiens) (UniProt Q99549); experiment: qHTS Validation Assay for Inhibitors for MPP8 Chromodomain Interactions with Methylated Histone Tails (AID 488949);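 note: AlphaScreen signal from MPP8 chromodomain bound to biotinylated H3K9me3 peptide; top concentration of the series differs between compounds; % is set by controls: 0 for no effect and ±100 for the full control effect; nearly all actives have a fitted effect of over 55% in size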
How it was run: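 MPP8 (50 nM) was preincubated with biotinylated H3(1-18)K9me3 peptide (50 nM) in PBS pH 7.4, 0.01% Tween-20 for 30 min at room temperature, then with compounds for 30 min; binding was detected by AlphaScreen.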

[11] = target: Chromobox protein homolog 1 (Homo sapiens) (UniProt P83916); experiment: qHTS Validation Assay for Inhibitors of HP1-beta Chromodomain Interactions with Methylated Histone Tails (AID 488953);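 note: loss of AlphaScreen luminescence from HP1-beta binding biotinylated H3K9me3 peptide; series mostly up to about 110 µM; % is set by controls: 0 for no effect and ±100 for the full control effect; nearly all actives have a fitted effect of over 50% in size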
How it was run: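 AlphaScreen proximity readout: streptavidin donor and Ni-chelate acceptor beads, 10 ug/mL final, 30 min dark, RT. Complex of 50 nM HP1-beta and 50 nM b-H3(1-18)K9me3 formed 30 min, then compound-treated 30 min; PBS pH 7.4/0.01% Tween-20.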

[12] = target: Transient receptor potential cation channel subfamily V member 1 (Homo sapiens) (UniProt Q8NER1); experiment: HTS Assay for Compounds that Act as Enhancers of the Vanilloid Receptor 1 (AID 488979); note: 0% is about no effect
How it was run: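 Calcium influx kinetics via Fluo-8 (480/520 nm) in TRPV1-expressing cells, 2000/well cultured overnight at 35.5C. Compound-alone read 3 min (agonist phase), followed by EC20 capsaicin challenge for 2 min (enhancer phase).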

[13] = target: D(1A) dopamine receptor (Homo sapiens) (UniProt P21728); experiment: HTS Assay for Allosteric Agonists of the Human D1 Dopamine Receptor: Primary Screen for Agonists (AID 488981); note: 0% is about no effect
How it was run: (§1)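 Calcium flux in an inducible, force-coupled HEK293 Trex D1 line (overnight at 30 C): agonist mode is the 180 s kinetic read after compound; potentiator mode is the following 180 s read after dopamine at EC20.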

[14] = target: D(1A) dopamine receptor (Homo sapiens) (UniProt P21728); experiment: HTS Assay for Allosteric Agonists of the Human D1 Dopamine Receptor: Primary Screen for Potentiators (AID 488982); note: 0% is about no effect
How it was run: as §1

[15] = target: D(1A) dopamine receptor (Homo sapiens) (UniProt P21728); experiment: HTS Assay for Allosteric Agonists of the Human D1 Dopamine Receptor: Primary Screen for Antagonists (AID 488983);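 note: calcium flux response to an EC80 dopamine challenge measured with no-wash dye; nearly all actives have a fitted effect of over 65% in size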; note: potency is the fitted concentration of half-maximal effect
How it was run: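 Calcium flux readout, no-wash dye, inducible HEK293 T-REx D1 line (force-coupled). Compound added after 10 s baseline, 180 s kinetic read; then dopamine at EC80, further 180 s read.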

[16] = target: ATP-dependent 6-phosphofructokinase (Trypanosoma brucei brucei) (UniProt O15648); experiment: qHTS Assay to Find Inhibitors of T. brucei phosphofructokinase: hit validation (AID 492961);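 note: luminescence reports ADP formed as PFK phosphorylates fructose-6-phosphate with ATP; series mostly up to about 51 µM; % is set by controls: 0 for no effect and ±100 for the full control effect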
How it was run: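 In this biochemical qHTS validation, titrated compounds were tested against 1.25 nM PFK with 0.1 mM ATP and 0.5 mM F6P. Percent activity came from controls lacking or containing enzyme.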

[17] = target: ATPase family AAA domain-containing protein 5 (Homo sapiens) (UniProt Q96QE3); experiment: Validation screen for small molecules that inhibit ELG1-dependent DNA repair in human embryonic kidney (HEK293T) cells expressing luciferase-tagged ELG1 (AID 493107);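 note: cells co-treated with the DNA-damaging agent 5-fluorouridine alongside compound; series mostly up to about 46 µM; % is set by controls: 0 for no effect and ±100 for the full control effect; inhibitors lower the ELG1-luciferase luminescence signal; nearly all actives have a fitted effect of over 70% in size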
How it was run: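 ELG1-luciferase HEK293T reporter; 5-fluorouridine + compound/DMSO, 16 hr, 37 °C, 5% CO2; ONE-Glo 30 min RT; luminescence read, qHTS format.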

[18] = Nrf2 qHTS screen for inhibitors: Validation (AID 493153; active = well fitted inhibition curve with a large enough effect in the main read-out, with a control signal flat, not every such curve was filed as active); details: Potency: luciferase luminescence; viability change: measured here: cytotoxicity max response
How it was run: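 Concentration-response test in A549 ARE_Fluc reporter cells (5% FBS OPTI-MEM), compound exposure 18-24 h at 37°C, 5% CO2. Cell viability measured first by CellTiter-Fluor fluorescence; ARE-driven luciferase luminescence then measured as Nrf2 activity.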

[19] = target: Thioredoxin reductase 1, cytoplasmic (Rattus norvegicus) (UniProt O89049); experiment: qHTS Assay for Inhibitors of Mammalian Selenoprotein Thioredoxin Reductase 1 (TrxR1) (AID 488773); details: Potency: inhibition;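 note: drop in NADPH fluorescence over an 8 min run after selenite addition; series mostly up to about 57 µM; % is set by controls: 0 for no effect and ±100 for the full control effect; nearly all actives have a fitted effect of over 40% in size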
How it was run: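 Inhibition is scored from the loss of NADPH fluorescence between first and last reads of an 8-min kinetic run. Selenite (400 uM) was the substrate, added after 15 min compound preincubation at room temperature.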

Chain of Chromobox protein homolog 1 (Homo sapiens) (P83916 whole entry, looked up): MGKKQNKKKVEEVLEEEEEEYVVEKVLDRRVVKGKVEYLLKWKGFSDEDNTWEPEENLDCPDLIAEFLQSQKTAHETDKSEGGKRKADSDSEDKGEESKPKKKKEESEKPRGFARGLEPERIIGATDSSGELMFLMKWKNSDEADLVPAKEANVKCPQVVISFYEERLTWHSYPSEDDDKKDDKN
Chain of Flap endonuclease 1 (Homo sapiens) (P39748 whole entry, looked up): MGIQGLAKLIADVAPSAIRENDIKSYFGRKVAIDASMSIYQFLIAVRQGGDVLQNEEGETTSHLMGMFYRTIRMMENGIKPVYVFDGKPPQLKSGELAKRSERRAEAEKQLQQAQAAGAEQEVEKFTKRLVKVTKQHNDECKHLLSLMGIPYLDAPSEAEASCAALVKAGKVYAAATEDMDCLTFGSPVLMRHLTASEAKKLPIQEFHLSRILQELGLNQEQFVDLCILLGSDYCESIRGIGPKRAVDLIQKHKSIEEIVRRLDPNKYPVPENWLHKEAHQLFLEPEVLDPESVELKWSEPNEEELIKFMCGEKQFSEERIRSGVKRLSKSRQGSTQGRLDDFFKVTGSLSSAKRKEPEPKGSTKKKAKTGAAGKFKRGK
Chain of Galactokinase (Homo sapiens) (P51570 whole entry, looked up): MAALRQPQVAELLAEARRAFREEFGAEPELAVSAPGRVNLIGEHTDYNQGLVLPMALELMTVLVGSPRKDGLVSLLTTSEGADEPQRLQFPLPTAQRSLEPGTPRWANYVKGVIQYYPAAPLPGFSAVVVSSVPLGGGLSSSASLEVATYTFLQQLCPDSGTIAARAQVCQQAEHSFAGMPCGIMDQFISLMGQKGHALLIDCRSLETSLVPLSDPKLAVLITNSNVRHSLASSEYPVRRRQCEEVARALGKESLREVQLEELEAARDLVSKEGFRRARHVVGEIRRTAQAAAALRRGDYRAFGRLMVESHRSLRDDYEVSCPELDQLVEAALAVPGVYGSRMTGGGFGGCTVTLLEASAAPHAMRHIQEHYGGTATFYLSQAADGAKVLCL
Chain of D(1A) dopamine receptor (Homo sapiens) (P21728 whole entry, looked up): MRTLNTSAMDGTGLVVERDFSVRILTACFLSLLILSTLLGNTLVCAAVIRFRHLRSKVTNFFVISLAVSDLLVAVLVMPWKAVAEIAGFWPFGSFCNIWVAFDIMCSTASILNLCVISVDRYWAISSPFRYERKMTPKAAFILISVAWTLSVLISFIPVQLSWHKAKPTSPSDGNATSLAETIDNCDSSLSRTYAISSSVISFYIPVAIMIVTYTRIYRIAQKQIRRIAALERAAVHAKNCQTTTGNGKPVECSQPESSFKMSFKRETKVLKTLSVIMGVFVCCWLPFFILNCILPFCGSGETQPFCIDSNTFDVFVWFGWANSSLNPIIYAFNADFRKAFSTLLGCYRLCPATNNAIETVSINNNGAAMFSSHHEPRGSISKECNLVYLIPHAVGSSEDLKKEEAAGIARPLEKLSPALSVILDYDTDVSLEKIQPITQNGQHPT
Chain of Thioredoxin reductase 1, cytoplasmic (Rattus norvegicus) (O89049 whole entry, looked up): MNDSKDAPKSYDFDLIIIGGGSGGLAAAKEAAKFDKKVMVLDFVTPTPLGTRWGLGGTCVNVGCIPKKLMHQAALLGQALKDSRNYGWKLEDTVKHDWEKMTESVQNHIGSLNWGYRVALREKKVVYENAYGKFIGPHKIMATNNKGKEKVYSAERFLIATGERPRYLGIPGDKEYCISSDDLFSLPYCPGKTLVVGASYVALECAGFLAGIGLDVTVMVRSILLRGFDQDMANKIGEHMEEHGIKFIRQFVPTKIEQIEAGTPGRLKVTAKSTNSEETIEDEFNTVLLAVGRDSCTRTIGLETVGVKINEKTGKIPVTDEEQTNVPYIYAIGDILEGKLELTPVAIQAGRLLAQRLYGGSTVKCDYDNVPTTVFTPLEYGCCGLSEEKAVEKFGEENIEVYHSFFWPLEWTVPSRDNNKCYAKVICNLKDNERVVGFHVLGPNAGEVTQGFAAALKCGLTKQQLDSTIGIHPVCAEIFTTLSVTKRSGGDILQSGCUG
Chain of Methanococcus maripaludis chaperonin (MmCpn) (Q6LX38 1-543): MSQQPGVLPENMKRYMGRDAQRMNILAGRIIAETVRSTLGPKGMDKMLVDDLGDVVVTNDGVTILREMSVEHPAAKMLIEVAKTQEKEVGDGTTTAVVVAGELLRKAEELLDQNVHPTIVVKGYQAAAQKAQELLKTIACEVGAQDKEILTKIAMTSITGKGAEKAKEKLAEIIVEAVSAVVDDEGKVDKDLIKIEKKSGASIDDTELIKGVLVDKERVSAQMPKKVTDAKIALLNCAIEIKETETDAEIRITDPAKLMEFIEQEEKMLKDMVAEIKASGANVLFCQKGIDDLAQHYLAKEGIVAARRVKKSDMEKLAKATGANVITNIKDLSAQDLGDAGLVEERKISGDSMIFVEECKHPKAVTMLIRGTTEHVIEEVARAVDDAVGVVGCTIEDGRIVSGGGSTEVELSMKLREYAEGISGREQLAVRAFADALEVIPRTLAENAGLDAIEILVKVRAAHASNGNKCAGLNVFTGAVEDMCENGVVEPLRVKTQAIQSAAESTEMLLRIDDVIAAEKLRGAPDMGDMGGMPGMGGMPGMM
Chain of ATPase family AAA domain-containing protein 5 (Homo sapiens) (Q96QE3 whole entry, looked up, the tested form may be a part): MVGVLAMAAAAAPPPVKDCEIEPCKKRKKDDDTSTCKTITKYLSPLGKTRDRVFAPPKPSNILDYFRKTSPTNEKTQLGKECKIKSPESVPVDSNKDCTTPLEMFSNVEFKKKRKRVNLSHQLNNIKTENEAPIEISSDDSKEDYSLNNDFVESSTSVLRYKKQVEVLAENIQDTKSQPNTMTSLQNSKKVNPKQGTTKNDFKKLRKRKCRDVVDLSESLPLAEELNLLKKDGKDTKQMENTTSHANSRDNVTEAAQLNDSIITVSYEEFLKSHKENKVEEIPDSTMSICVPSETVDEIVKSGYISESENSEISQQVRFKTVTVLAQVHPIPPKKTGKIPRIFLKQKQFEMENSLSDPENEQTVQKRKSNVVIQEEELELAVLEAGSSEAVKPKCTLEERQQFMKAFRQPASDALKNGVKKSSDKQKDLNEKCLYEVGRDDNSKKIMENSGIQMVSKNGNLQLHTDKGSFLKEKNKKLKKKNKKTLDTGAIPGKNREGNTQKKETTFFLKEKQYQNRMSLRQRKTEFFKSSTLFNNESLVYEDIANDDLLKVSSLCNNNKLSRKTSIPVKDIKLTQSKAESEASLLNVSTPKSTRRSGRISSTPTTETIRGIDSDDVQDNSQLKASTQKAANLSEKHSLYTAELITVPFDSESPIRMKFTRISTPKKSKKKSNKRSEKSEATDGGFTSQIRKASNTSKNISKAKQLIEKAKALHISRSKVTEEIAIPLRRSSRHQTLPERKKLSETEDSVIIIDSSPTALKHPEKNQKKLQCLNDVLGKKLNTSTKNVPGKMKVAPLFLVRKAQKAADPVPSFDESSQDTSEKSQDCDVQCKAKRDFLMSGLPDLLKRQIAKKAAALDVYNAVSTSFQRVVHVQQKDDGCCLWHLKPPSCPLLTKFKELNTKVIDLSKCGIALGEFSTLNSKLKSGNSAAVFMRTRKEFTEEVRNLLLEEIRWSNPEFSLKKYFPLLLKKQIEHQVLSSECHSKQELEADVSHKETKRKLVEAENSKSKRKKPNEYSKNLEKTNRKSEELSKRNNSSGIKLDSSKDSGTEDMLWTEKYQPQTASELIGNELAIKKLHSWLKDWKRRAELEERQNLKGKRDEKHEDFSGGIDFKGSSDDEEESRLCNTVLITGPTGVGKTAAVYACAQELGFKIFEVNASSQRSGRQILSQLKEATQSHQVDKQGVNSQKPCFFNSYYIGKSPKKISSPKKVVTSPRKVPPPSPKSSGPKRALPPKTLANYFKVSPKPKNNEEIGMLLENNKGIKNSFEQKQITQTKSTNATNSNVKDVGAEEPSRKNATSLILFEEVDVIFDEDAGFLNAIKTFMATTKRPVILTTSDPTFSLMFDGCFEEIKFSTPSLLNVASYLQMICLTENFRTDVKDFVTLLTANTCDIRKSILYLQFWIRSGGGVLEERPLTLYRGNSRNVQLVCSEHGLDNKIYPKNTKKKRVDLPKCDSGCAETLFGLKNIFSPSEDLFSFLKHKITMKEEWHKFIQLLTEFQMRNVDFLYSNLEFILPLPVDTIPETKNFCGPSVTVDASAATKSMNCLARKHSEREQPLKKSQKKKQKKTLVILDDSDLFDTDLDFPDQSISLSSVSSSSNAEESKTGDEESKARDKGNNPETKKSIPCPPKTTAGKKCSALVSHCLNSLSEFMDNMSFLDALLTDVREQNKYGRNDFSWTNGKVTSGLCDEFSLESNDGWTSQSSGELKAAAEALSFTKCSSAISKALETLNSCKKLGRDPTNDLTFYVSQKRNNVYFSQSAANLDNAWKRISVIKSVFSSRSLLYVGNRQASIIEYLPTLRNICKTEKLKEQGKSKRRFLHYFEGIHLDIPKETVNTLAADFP
Chain of Thyrotropin-releasing hormone receptor (Homo sapiens) (P34981 whole entry, looked up): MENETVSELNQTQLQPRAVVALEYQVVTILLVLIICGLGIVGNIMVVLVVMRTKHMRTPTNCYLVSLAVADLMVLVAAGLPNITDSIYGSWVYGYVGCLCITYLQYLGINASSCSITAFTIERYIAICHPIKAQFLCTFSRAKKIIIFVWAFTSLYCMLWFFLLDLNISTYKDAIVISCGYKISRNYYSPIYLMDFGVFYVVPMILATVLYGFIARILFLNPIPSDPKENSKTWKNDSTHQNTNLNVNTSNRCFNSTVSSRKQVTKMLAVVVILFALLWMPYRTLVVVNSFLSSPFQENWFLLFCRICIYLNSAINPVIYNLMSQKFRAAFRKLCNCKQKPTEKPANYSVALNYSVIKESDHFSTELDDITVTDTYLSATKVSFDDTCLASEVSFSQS

O=C(CCCN1CCC(O)(c2ccc(Cl)cc2)CC1)c1ccc(F)cc1
active: Potency [1] 10.4 µM
inactive: outcome [2] | outcome [3] | outcome [4] | Potency [5] | activation [6] 4.81% | outcome [7] | Potency [8]

N[C@@H](Cc1c[nH]c2ccc(O)cc12)C(=O)O
inactive: Potency [1] | outcome [2] | Potency [9] | Potency [10] | Potency [11] | outcome [3] | outcome [12] | outcome [4] | Potency [13] | Potency [14] | Potency [15] | Potency [16] | Potency [5] | Potency [17] | activation [6] 0.125% | outcome [7] | Potency [8]

Clc1ccc(C(c2ccccc2Cl)C(Cl)Cl)cc1 (stereo not drawn)
inactive: Potency [1] | outcome [2] | Potency [9] | Potency [10] | outcome [3] | outcome [12] | outcome [4] | Potency [13] | Potency [14] | Potency [15] | Potency [5] | Potency [17] | activation [6] 1.38% | outcome [7] | Potency [8]

Cc1cc(C(C)(C)C)cc(C)c1CC1=NCCN1
inactive: Potency [1] | outcome [2] | Potency [9] | Potency [11] | outcome [3] | outcome [12] | outcome [4] | Potency [13] | Potency [14] | Potency [15] | Potency [16] | Potency [5] | Potency [18] | outcome [7] | Potency [8]
1.17%: viability change [18]

CC(C)C(=O)Nc1ccc([N+](=O)[O-])c(C(F)(F)F)c1
inactive: Potency [1] | outcome [2] | Potency [19] | Potency [9] | outcome [3] | outcome [12] | outcome [4] | Potency [13] | Potency [15] | activation [6] -0.438% | outcome [7] | Potency [8]

COc1ccccc1OCC(O)CN1CCN(CC(=O)Nc2c(C)cccc2C)CC1 (stereo not drawn)
inactive: Potency [1] | Potency [19] | Potency [9] | Potency [10] | Potency [11] | outcome [3] | outcome [12] | outcome [4] | Potency [13] | Potency [14] | Potency [15] | Potency [5] | Potency [17] | activation [6] 0.375% | outcome [7] | Potency [8]

O=C(c1ccc(F)cc1)C1CCN(CCn2c(=O)[nH]c3ccccc3c2=O)CC1
active: Potency [15] 5.62 µM
2.61%: viability change [18]
inactive: outcome [2] | Potency [19] | Potency [9] | Potency [10] | Potency [11] | outcome [3] | outcome [12] | outcome [4] | Potency [13] | Potency [14] | Potency [5] | Potency [18] | outcome [7] | Potency [8]

COc1ccc(C2CNC(=O)C2)cc1OC1CCCC1 (stereo not drawn)
inactive: Potency [1] | Potency [19] | Potency [9] | Potency [10] | Potency [11] | outcome [3] | outcome [12] | outcome [4] | Potency [13] | Potency [14] | Potency [15] | Potency [5] | Potency [17] | activation [6] 0.812% | Potency [18] | outcome [7] | Potency [8]
3.91%: viability change [18]
